Laboratory results as given in the supplement of paper PMC10849652.
The full data set covers some 8,800 targets. This sample favours those with a hit. About 0.5% of all pairs of compound and target were hits. Unmarked numbers belong to inactive results.

Assays:
Assay in all cases: log2 fold change, soluble protein after heating vs DMSO (PISA); higher = thermal stabilisation; K562 lysate, 10 uM; active = over 0.2 and 3.5 SD of the protein, either way, in both replicates (recomputed)
alvocidib = compound: CN1CC[C@H](c2c(O)cc(O)c3c(=O)cc(-c4ccccc4Cl)oc23)[C@H](O)C1 [alvocidib]
Outline: (§1)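 A 30 min treatment with 10 μM compound was applied to crude K562 extract at 1 mg/mL protein in PBS pH 7.4 with 1 mM MgCl2. Heating for 3 min spanned 48°C-58°C, after which aliquots were pooled, adjusted to 0.5% NP-40 at 4°C and spun at 21,000xg for 90 min. TMTpro 16plex LC-MS/MS of the supernatant, with channel sums equalised, gave values recorded as log-two fold change in thermal stability against solvent controls, from duplicates.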

Tubastatin A = compound: CN1CCc2c(c3ccccc3n2Cc2ccc(C(=O)NO)cc2)C1 [Tubastatin A]
Outline: as §1

[1] = compound: CNC(=O)C1=CC=CC=C1NC2=NC(=NC=C2Cl)NC3=C(C=C(C=C3)N4CCOCC4)OC
Outline: as §1

defactinib = compound: CNC(=O)c1ccc(Nc2ncc(C(F)(F)F)c(NCc3nccnc3N(C)S(C)(=O)=O)n2)cc1 [defactinib]
Outline: as §1

[2] = compound: CNc1nc(-c2ccc3c(N)n[nH]c3c2)cc(N2C[C@@H](C(=O)NC3CCCCC3)CC[C@H]2C)n1
Outline: as §1

encorafenib = compound: COC(=O)N[C@@H](C)CNc1nccc(-c2cn(C(C)C)nc2-c2cc(Cl)cc(NS(C)(=O)=O)c2F)n1 [encorafenib]
Outline: as §1

[3] = compound: COC(=O)[C@H](CCSC)NC(=O)C1=C(C=C(C=C1)NC[C@H](CS)N)C2=CC=CC=C2
Outline: as §1

alisertib = compound: COc1cc(Nc2ncc3c(n2)-c2ccc(Cl)cc2C(c2c(F)cccc2OC)=NC3)ccc1C(=O)O [alisertib]
Outline: as §1

[4] = compound: COc1cc2nc(-c3cc(F)ccc3O)nc(N[C@@H]3CNC[C@H]3C(C)(C)O)c2cc1OC
Outline: as §1

gefitinib = compound: COc1cc2ncnc(Nc3ccc(F)c(Cl)c3)c2cc1OCCCN1CCOCC1 [gefitinib]
Outline: as §1

lapatinib = compound: CS(=O)(=O)CCNCc1ccc(-c2ccc3ncnc(Nc4ccc(OCc5cccc(F)c5)c(Cl)c4)c3c2)o1 [lapatinib]
Outline: as §1

pictilisib = compound: CS(=O)(=O)N1CCN(Cc2cc3nc(-c4cccc5[nH]ncc45)nc(N4CCOCC4)c3s2)CC1 [pictilisib]
Outline: as §1

crizotinib = compound: C[C@@H](Oc1cc(-c2cnn(C3CCNCC3)c2)cnc1N)c1c(Cl)ccc(F)c1Cl [crizotinib]
Outline: as §1

[5] = compound: C[C@H](C1=CC=C(C=C1)C(=O)NC2=C3C=CNC3=NC=C2)N
Outline: as §1

duvelisib = compound: C[C@H](Nc1ncnc2nc[nH]c12)c1cc2cccc(Cl)c2c(=O)n1-c1ccccc1 [duvelisib]
Outline: as §1

gandotinib = compound: Cc1cc(Nc2cc(CN3CCOCC3)c3nc(C)c(Cc4ccc(Cl)cc4F)n3n2)n[nH]1 [gandotinib]
Outline: as §1

tozasertib = compound: Cc1cc(Nc2cc(N3CCN(C)CC3)nc(Sc3ccc(NC(=O)C4CC4)cc3)n2)n[nH]1 [tozasertib]
Outline: as §1

doramapimod = compound: Cc1ccc(-n2nc(C(C)(C)C)cc2NC(=O)Nc2ccc(OCCN3CCOCC3)c3ccccc23)cc1 [doramapimod]
Outline: as §1

bafetinib = compound: Cc1ccc(NC(=O)c2ccc(CN3CC[C@H](N(C)C)C3)c(C(F)(F)F)c2)cc1Nc1nccc(-c2cncnc2)n1 [bafetinib]
Outline: as §1

[6] = compound: Cc1cccc(CC(=O)N2CCc3c2ccc(-c2cn(C)c4ncnc(N)c24)c3F)n1
Outline: as §1

Sequence of UniProt Q12904 (Q12904 whole entry, looked up): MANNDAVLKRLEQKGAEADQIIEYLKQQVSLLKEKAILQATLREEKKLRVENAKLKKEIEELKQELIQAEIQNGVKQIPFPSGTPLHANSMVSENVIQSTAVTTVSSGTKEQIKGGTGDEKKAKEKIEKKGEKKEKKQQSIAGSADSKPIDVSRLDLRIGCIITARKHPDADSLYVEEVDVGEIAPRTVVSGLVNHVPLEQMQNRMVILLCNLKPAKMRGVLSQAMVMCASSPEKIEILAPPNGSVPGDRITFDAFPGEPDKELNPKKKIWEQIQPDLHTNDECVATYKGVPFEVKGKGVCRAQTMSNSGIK
Sequence of UniProt P04114 (P04114 whole entry, looked up): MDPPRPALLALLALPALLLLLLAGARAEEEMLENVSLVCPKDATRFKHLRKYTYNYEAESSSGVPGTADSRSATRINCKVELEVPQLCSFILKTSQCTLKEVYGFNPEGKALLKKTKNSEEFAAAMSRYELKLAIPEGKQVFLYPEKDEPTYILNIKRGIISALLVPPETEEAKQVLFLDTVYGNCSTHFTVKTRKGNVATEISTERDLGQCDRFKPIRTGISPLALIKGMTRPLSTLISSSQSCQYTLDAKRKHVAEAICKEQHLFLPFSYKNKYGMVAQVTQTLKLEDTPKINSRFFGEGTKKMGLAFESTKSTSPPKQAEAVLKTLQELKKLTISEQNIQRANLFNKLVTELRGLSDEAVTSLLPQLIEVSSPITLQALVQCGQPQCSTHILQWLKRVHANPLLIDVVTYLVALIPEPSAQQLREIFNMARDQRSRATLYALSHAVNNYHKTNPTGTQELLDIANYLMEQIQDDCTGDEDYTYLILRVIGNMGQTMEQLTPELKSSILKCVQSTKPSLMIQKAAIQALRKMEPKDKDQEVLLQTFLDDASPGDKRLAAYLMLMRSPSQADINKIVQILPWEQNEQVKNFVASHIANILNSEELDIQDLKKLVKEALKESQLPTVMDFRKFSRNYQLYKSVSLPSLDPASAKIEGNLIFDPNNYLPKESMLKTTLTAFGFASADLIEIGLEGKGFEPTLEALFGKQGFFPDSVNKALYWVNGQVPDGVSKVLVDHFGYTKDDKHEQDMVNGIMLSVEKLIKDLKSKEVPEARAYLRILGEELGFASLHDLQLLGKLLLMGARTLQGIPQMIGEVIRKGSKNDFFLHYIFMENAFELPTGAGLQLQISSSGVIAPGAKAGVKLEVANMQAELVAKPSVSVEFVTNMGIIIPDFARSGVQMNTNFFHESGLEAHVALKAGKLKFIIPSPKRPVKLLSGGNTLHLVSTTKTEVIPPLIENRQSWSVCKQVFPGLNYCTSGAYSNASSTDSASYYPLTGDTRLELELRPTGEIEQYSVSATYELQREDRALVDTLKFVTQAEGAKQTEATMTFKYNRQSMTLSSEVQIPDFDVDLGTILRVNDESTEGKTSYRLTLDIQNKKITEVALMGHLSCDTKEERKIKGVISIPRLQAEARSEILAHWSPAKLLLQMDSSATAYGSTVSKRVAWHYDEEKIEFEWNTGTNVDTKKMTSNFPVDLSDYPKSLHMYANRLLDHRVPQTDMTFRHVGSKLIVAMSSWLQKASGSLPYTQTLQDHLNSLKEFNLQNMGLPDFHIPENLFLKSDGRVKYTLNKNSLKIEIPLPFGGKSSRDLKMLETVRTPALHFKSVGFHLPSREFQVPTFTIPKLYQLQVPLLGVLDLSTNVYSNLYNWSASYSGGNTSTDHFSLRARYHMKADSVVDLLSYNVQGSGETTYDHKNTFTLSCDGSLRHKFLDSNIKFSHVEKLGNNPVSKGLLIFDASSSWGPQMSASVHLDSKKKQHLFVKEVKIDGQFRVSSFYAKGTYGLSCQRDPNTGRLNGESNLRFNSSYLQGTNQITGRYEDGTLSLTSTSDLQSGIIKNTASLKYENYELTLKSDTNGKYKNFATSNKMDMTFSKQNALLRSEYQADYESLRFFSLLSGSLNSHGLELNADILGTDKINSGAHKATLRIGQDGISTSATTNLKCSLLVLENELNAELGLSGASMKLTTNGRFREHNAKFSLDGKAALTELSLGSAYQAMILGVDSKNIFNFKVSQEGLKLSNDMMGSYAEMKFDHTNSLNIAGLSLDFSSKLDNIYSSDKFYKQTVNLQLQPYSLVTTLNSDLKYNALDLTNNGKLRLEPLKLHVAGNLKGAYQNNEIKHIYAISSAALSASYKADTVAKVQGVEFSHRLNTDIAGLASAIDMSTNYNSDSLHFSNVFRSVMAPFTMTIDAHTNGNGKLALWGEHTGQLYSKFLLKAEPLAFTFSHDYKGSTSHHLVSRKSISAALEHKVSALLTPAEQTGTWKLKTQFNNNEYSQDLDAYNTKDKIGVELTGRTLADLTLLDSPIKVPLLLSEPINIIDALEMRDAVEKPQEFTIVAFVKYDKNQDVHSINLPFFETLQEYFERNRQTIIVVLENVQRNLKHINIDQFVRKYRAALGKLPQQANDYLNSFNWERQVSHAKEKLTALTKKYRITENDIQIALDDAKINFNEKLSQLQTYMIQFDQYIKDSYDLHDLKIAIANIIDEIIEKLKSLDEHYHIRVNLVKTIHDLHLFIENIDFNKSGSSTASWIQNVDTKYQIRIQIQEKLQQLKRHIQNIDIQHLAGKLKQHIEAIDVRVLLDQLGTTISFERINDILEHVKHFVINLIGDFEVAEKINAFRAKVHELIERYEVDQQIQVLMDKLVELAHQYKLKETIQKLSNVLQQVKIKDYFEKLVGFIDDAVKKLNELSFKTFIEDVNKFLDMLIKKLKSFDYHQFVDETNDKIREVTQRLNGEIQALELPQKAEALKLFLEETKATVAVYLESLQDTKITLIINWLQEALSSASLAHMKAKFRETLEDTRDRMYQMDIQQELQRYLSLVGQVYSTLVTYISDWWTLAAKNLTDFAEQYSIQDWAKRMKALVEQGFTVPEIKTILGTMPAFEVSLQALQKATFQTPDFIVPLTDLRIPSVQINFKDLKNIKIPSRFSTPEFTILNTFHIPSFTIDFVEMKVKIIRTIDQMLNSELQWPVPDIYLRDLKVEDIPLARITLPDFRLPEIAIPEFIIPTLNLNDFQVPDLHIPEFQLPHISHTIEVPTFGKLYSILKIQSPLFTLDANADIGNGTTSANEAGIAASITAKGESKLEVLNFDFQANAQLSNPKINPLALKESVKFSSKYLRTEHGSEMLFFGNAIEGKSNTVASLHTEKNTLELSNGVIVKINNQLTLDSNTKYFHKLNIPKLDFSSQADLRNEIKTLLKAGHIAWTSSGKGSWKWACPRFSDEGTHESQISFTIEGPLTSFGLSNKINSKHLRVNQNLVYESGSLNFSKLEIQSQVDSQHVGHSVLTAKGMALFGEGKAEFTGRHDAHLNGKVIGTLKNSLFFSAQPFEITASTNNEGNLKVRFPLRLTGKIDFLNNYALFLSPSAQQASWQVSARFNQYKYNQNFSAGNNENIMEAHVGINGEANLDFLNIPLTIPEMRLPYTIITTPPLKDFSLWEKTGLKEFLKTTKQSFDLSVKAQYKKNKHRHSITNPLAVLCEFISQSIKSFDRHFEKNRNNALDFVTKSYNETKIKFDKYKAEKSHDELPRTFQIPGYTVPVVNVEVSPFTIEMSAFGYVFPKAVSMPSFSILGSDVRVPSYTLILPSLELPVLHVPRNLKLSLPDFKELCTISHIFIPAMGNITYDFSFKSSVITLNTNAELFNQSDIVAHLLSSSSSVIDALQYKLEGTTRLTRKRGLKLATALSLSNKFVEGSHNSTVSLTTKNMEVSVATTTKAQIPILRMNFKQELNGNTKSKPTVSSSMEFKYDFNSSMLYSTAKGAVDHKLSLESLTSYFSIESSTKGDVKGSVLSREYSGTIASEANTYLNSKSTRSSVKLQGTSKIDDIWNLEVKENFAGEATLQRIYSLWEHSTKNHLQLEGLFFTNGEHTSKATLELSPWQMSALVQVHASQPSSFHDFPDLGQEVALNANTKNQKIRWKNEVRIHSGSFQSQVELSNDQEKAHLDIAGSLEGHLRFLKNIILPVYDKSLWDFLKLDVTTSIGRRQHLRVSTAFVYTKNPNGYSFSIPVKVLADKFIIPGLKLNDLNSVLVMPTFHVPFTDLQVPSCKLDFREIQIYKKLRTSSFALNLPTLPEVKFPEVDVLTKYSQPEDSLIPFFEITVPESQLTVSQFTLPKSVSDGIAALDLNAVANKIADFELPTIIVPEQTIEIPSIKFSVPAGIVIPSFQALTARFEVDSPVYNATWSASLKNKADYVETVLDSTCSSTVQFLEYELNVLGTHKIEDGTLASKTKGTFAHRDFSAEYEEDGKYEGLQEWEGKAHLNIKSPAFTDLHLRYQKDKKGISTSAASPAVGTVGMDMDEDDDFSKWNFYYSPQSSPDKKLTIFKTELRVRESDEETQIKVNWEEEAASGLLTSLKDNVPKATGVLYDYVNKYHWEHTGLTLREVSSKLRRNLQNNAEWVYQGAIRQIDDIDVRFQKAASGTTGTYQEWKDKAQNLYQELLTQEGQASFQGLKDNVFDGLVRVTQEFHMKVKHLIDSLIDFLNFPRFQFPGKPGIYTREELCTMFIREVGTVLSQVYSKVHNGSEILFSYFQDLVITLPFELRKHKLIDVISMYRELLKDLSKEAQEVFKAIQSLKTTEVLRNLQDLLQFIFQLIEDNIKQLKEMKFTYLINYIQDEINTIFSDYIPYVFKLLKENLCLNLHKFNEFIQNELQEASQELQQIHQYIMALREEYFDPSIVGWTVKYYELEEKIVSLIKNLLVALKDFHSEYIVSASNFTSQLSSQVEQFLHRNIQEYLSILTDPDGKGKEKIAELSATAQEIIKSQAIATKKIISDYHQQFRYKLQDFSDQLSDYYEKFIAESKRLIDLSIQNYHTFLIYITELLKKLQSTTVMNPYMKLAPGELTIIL
Sequence of UniProt P40616 (P40616 whole entry, looked up): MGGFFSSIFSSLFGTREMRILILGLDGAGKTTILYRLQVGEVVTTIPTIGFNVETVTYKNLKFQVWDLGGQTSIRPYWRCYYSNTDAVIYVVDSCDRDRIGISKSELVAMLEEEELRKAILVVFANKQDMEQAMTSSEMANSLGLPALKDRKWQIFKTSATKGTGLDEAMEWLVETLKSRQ

| Target | log2 fold change (alvocidib) | log2 fold change (Tubastatin A) | log2 fold change [1] | log2 fold change (defactinib) | log2 fold change [2] | log2 fold change (encorafenib) | log2 fold change [3] | log2 fold change (alisertib) | log2 fold change [4] | log2 fold change (gefitinib) | log2 fold change (lapatinib) | log2 fold change (pictilisib) | log2 fold change (crizotinib) | log2 fold change [5] | log2 fold change (duvelisib) | log2 fold change (gandotinib) | log2 fold change (tozasertib) | log2 fold change (doramapimod) | log2 fold change (bafetinib) | log2 fold change [6] |
| --- | --- | --- | --- | --- | --- | --- | --- | --- | --- | --- | --- | --- | --- | --- | --- | --- | --- | --- | --- | --- |
| AP1G2 (UniProt O75843) | 0.04 | -0.099 | 0.068 | -0.006 | 0.036 | -0.03 | -0.015 | 0.037 | 0.056 | 0.03 | 0.068 | -0.008 | -0.095 | -0.049 | -0.02 | 0 | -0.02 | -0.004 | 0.026 | 0.039 |
| ABHD16A (UniProt O95870) | 0.036 | 0.066 | -0.077 | 0.009 | 0.054 | -0.074 | 0.245 (active) | -0.029 | -0.004 | -0.021 | 0.032 | 0.028 | 0.018 | 0.006 | -0.078 | 0.081 | -0.072 | 0.013 | 0.018 | -0.021 |
| ARL1 (UniProt P40616) | -0.017 | -0.025 | 0.079 | 0.001 | 0.088 | 0.111 | -0.293 (active) | 0.081 | 0.053 | 0.057 | 0.001 | 0.051 | -0.028 | -0.056 | 0.001 | 0.159 | 0.004 | 0.228 (active) | -0.027 | 0.096 |
| AIMP1 isoform 2 (UniProt Q12904) | 0.056 | -0.118 | 0.01 | 0.018 | 0.028 | -0.005 | 0.11 | 0.004 | -0.009 | -0.029 | -0.019 | -0.004 | -0.05 | 0.023 | 0.007 | -0.085 | -0.008 | -0.015 | -0.041 | -0.012 |
| ACAT1 (UniProt P24752) | 0.018 | -0.136 | 0.001 | -0.027 | 0.05 | -0.033 | 0.04 | 0 | -0.006 | -0.06 | -0.024 | -0.013 | 0.029 | -0.018 | -0.016 | 0.03 | -0.009 | -0.005 | 0.026 | 0.008 |
| AP3D1 isoform 5 (UniProt O14617) | -0.02 | -0.048 | 0.018 | 0.033 | 0.03 | 0.026 | -0.028 | -0.009 | 0.004 | -0.014 | 0.008 | 0.01 | -0.02 | -0.061 | 0.023 | 0.05 | 0.019 | 0.059 | -0.042 | 0.081 |
| AP4B1 (UniProt Q9Y6B7) | -0.053 | -0.021 | -0.051 | -0.001 | 0.041 | 0.057 | -0.01 | -0.014 | -0.121 | 0.031 | 0.064 | -0.142 | 0.025 | -0.106 | -0.058 | -0.023 | -0.011 | 0.019 | -0.079 | 0.135 |
| AK1 (UniProt P00568) | 0.154 | 0.009 | -0.034 | -0.035 | -0.007 | -0.036 | -0.07 | 0 | 0.013 | -0.019 | -0.027 | -0.011 | 0.091 | 0.285 (active) | -0.001 | -0.118 | 0.023 | -0.037 | 0.06 | -0.189 |
| ARMCX5 (UniProt Q6P1M9) | 0.029 | -0.105 | 0.067 | 0.014 | -0.012 | 0.045 | 0.023 | -0.003 | 0.035 | 0.035 | -0.033 | 0.04 | – | -0.001 | -0.114 | 0.001 | 0.032 | – | -0.104 | 0.078 |
| APOB (UniProt P04114) | -0.078 | 0.099 | -0.021 | -0.04 | 0.264 | -0.008 | 0.003 | -0.024 | 0.023 | 0.014 | 0.054 | 0.004 | -0.003 | -0.182 | 0.104 | 0.084 | 0.015 | 0.024 | -0.091 | 0.06 |
| ACTG1 (UniProt I3L4N8) | 0.089 | 0.119 | 0.046 | -0.142 | -0.005 | 0.209 | 0 | -0.198 | -0.003 | -0.115 | -0.072 | -0.209 | -0.066 | -0.039 | 0.13 | -0.159 | 0.083 | -0.065 | -0.183 | -0.096 |
| AMDHD2 isoform 3 (UniProt Q9Y303) | -0.016 | 0 | 0.018 | 0.014 | 0.018 | -0.028 | 0.1 | 0.023 | -0.013 | 0.034 | 0.014 | -0.081 | 0.025 | 0.006 | -0.043 | 0.008 | -0.013 | 0.003 | 0.093 | 0.009 |
| ALG13 (UniProt Q9NP73) | -0.039 | -0.065 | 0.122 | 0.028 | 0.053 | 0.059 | -0.082 | -0.059 | 0 | -0.224 | 0.017 | -0.002 | -0.12 | -0.075 | 0 | 0.044 | -0.091 | -0.015 | -0.025 | 0.127 |
| ANKRD54 (UniProt Q6NXT1) | -0.019 | -0.095 | 0.121 | 0.022 | 0.042 | 0.082 | -0.147 | 0.006 | -0.011 | 0.002 | 0.038 | -0.008 | 0.058 | 0.01 | 0.008 | 0.049 | -0.002 | 0.044 | -0.029 | -0.007 |
| ABHD12 isoform 2 (UniProt Q8N2K0) | 0.02 | 0.001 | 0.039 | -0.004 | 0.003 | 0.046 | -0.018 | -0.031 | -0.03 | -0.045 | -0.006 | -0.069 | -0.04 | 0.078 | -0.057 | -0.095 | 0.06 | 0.04 | 0.062 | -0.063 |
